Laboratory results from PubChem BioAssay.

Assay: JC-1 mitochondrial signal, unstimulated adipocytes – cell-based, JC-1 fluorescence, 3T3-L1 adipocytes, 24 h, 100 nL compound, profiling panel (AID 1168); note: test concentration not given here
Conditions: JC-1 mitochondrial fluorescence, higher = more signal, called active from +8 up or from −8 down

z-score, inactive:
CC(C)[Si]1(C(C)C)O[C@@H](c2ccccc2)c2cc(-c3ccc(-c4ccc(Cl)c(Cl)c4)o3)nc(-c3ccccc3)c21 -1.06
OCCCC1=CC(c2cccs2)N(Cc2cc3c(cc2Br)OCO3)CC1 (stereo not given) -0.359
CCOC(=O)C[C@H]1[C@H](OC(=O)c2ccc(C(=O)c3ccccc3)cc2)[C@@H](NC(=O)c2ccc3ccccc3c2)c2cc(OCCCO)ccc2N1C(=O)Cc1ccc(OC)cc1 -0.808
C=C(CC1([C@@H](NP(=O)(c2ccccc2)c2ccccc2)[C@H]2C[C@@H]2CCCC)CC1)c1ccccc1 -0.841
COc1cc(COC(C)=O)ccc1OC(C)=O 0.374
C=C(CCCC)/C(=C/C[C@@H](OC(=O)c1ccncc1)c1ccc(OCCO)cc1)c1cc(C(=O)OC)ccc1OC -0.451
C=C(CCCC)C(=O)CC[C@@H](OC(=O)c1ccccc1-c1ccccc1C(=O)O)c1ccc(OCCO)cc1 -1.03
COCCOC(=O)N1C(=O)[C@@]2(c3cc(C#CCC(C(=O)OC)C(=O)OC)ccc31)[C@H](C(=O)Nc1nc3ccccc3s1)[C@H]1C(=O)O[C@H](c3ccccc3)[C@H](c3ccccc3)N1[C@@H]2c1ccccc1OCCO 0.803
NC(=O)N1C(=O)C2C(C1=O)C1C=C(c3ccc(CO)cc3)C2C(c2cccs2)N1Cc1cccc(OC(F)(F)F)c1 (stereo not given) 0.863
COCCOC(=O)N1C(=O)[C@@]2(c3cc(C#CCNC(N)=O)ccc31)[C@H](C(=O)N1CCN(c3ncccn3)CC1)[C@H]1C(=O)O[C@H](c3ccccc3)[C@H](c3ccccc3)N1[C@@H]2c1ccc(OCCO)cc1 1.6
CCCc1cc2c(n1Cc1cc(F)cc(F)c1)C(C)C1CN(C(=O)c3ccccc3)C(C)(C(=O)OC)C21 (stereo not given) -1.98
CCCC[C@@H]1C[C@H]1[C@@H](NC(=O)c1ccco1)c1ccc(-c2ccccc2)cc1 -0.168
C=CC[C@@]12N=C(c3ccc(OCCCO)cc3)O[C@@H]1c1ccccc1N(C)C2=O 1.51
COC(=O)[C@@]1(Cc2ccccc2)N=C(c2ccc(OCCCO)cc2)O[C@H]1c1ccccc1 0.294
COc1cccc(-c2cccc(=O)o2)c1 0.236
C=C[C@H](CO[Si](CC)(CC)CC)N(Cc1ccc(OC(C)=O)c(OC)c1)S(=O)(=O)c1ccc(Br)cc1 1.07
NC(=O)NCC#Cc1ccc2c(c1)[C@]1(C(=O)N2)[C@H](c2ccc(O)cc2)N2[C@H](c3ccccc3)[C@H](c3ccccc3)OC(=O)[C@H]2[C@@H]1C(=O)O -1.47
COC(=O)C[C@H]1O[C@]2(C(=O)N(C)c3ccccc32)[C@@H](C)[C@@H]1[Si](C)(C)F -0.125
O=C1C2C=CC(C(O)c3cc(C(F)(F)F)cc(C(F)(F)F)c3)N(n3cnnc3)C2C(=O)N1Cc1ccccc1 (stereo not given) -1.62
Cc1nc2cc(Br)ccc2c(=O)o1 0.499
C=C(CCCC)/C(=C/C[C@@H](OC(C)=O)c1ccc(OCCO)cc1)c1cnc2ccccc2c1 -0.38
COc1cc2c(cc1O)C(C1CC1)N(Cc1sc3ccccc3c1Cl)CC2 (stereo not given) -1.07
COc1cc2c(cc1O)C(c1cccs1)N(C)CC2 (stereo not given) -0.0427
CN1C=C(C(=O)OCCS(C)(=O)=O)C(C(=O)OCCS(C)(=O)=O)=CC(c2ccc(CO)cc2)=CC1C1CC1 (stereo not given) -0.9
Cc1ccc(N2C(=O)c3ccccc3[C@@H](C(=O)NC3CC3)[C@@H]2c2ccc(CO)cc2)nc1 -0.289
O=C1C[C@@](C(=O)NCC(F)(F)F)(c2ccc([N+](=O)[O-])cc2)[C@@H](c2ccc(CO)cc2I)N1C1CCCCC1 -0.226
Cc1ccc(S[C@]2(C(=O)NCCCN(C)C)CC(=O)N(Cc3cc(C(F)(F)F)cc(C(F)(F)F)c3)[C@@H]2c2ccc(CO)cc2)cc1 -0.849
C=C(COC)/C(=C/C[C@@H](OC(=O)c1ccncc1)c1ccc(CO)o1)c1cc(C(=O)OC)ccc1OC -0.478
C=C[C@H](OC)[C@@H](OC(=O)Nc1ccc(OC)cc1)c1ccc(O)c(F)c1 0.313
COCCOC(=O)N1C(=O)[C@@]2(c3cc(C#CC4(O)CCCCCC4)ccc31)[C@H](c1ccccc1OCCO)N1[C@H](c3ccccc3)[C@H](c3ccccc3)OC(=O)[C@H]1[C@@H]2C(=O)N1CCN(c2ncccn2)CC1 1.86
C=CC(=C)[C@H]1Oc2ccccc2S(=O)(=O)N2CCC[C@@H]12 -0.0333
[N-]=[N+]=Nc1ccccc1[C@@H]1OC(c2ccc(OCCCO)cc2)=N[C@]1(Cc1ccccc1)C(=O)N1CCOCC1 2.15
COCCOC(=O)N1C(=O)[C@@]2(c3cc(C#CCCO)ccc31)[C@H](C(N)=O)[C@H]1C(=O)O[C@H](c3ccccc3)[C@H](c3ccccc3)N1[C@@H]2c1ccc(O)cc1 -0.142
C=C(C(=O)CC[C@@H](OC(=O)c1cccnc1)c1ccccc1OCCO)C(C)C 0.208
C=CCNC(=O)[C@H]1[C@@H]2C(=O)O[C@@H](c3ccccc3)[C@@H](c3ccccc3)N2[C@@H](c2ccccc2OCCO)[C@]12C(=O)Nc1ccc(C#CCC(C(=O)OC)C(=O)OC)cc12 2.62
